23 compounds from PubChem BioAssay (EPA / NIEHS) can be followed below.

Assay [1] concerns the target CCAAT/enhancer-binding protein beta (Homo sapiens) (UniProt P17676). As to the kind of experiment: ATG_C_EBP_CIS: Attagene CIS-FACTORIAL HepG2 Assay for human CCAAT/Enhancer Binding Protein (C/EBP) beta (AID 2282927). Particulars: HepG2 Attagene cis-factorial transcription factor reporter; actives raise or lower the signal. The method, boiled down: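 RT-PCR/capillary electrophoresis fluorescence of reporter mRNA, 24 h post-dose, in HepG2 cells carrying transfected cis-promoter reporter units. Bidirectional curve fitting against DMSO baseline captures gain or loss of signal.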

Assay [2] is described as follows: ATG_CMV_CIS: Attagene CIS-FACTORIAL HepG2 Assay for human CMV (Internal Marker) (AID 2282928).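 Note: endpoint acts as a background internal control marker rather than a target.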 Particulars: HepG2 CMV promoter reporter, transcription factor profiling; actives raise or lower the signal. The method, boiled down:
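CMV internal-marker background readout in transiently transfected HepG2 cells bearing cis-regulated reporter units. Reporter mRNA is measured 24 h after dosing by RT-PCR and capillary electrophoresis, with bidirectional fitting against DMSO.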

The nature of assay [3]: ATG_DR4_LXR_CIS: Attagene CIS-FACTORIAL HepG2 Assay for human Liver X Receptor (LXR), DR4 submotif (AID 2282929). Particulars: HepG2 Attagene DR4 cis-reporter, mRNA transcription; AC50: actives raise or lower the signal unless noted; outcome: actives raise or lower the signal unless noted. The essentials: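 After transient transfection with multiplexed cis-promoter reporter units, HepG2 cells received test chemicals for 24 h. Reporter mRNA induction, detected by fluorescence after RT-PCR and capillary electrophoresis, was scored relative to DMSO.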

Assay [4] addresses Aryl hydrocarbon receptor (Homo sapiens) (UniProt P35869). As to the kind of experiment: ATG_Ahr_CIS: Attagene CIS-FACTORIAL HepG2 Assay for human Aryl Hydrocarbon Receptor (Ahr) (AID 2282930). The settings on record: HepG2 AhR cis-factorial reporter transcription; actives raise or lower the signal. The essentials: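 HepG2 cells transiently transfected with cis-element-driven multiplexed reporter transcription units; endogenous transcription factor activity measured as reporter mRNA 24 h after dosing. RT-PCR, 6-FAM labelling, HpaI digestion, capillary electrophoresis; bidirectional fitting versus DMSO baseline.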

A short description of assay [5]: ATG_AP_1_CIS: Attagene CIS-FACTORIAL HepG2 Assay for human Activator Protein 1 (AP-1) (AID 2282931). The settings on record: HepG2 Attagene cis-factorial AP-1 reporter mRNA; actives raise or lower the signal. The method, boiled down: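 After 24 h incubation with test chemical, RNA from transfected HepG2 cells was reverse-transcribed, amplified, fluorescently labelled and digested before capillary electrophoresis. Reporters were driven by cis-regulatory promoters; activity fitted bidirectionally versus DMSO.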

A short description of assay [6]: ATG_AP_2_CIS: Attagene CIS-FACTORIAL HepG2 Assay for human Activator Protein 2 (AP-2) (AID 2282932). The settings on record: HepG2 AP-2 cis-reporter, Attagene transcription factor profiling; AC50: actives raise or lower the signal unless noted; outcome: actives raise or lower the signal unless noted. The method, boiled down: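 Bidirectional curve fitting against DMSO was applied to reporter mRNA signals from HepG2 cells 24 h after dosing. Cis-promoter reporter units, transiently transfected, were read by RT-PCR plus capillary electrophoresis.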

A short description of assay [7]: ATG_BRE_CIS: Attagene CIS-FACTORIAL HepG2 Assay for human Bone Morphogenetic Protein (BMP) Response Element (BRE) (AID 2282933). The settings on record: HepG2 BMP response element reporter, Attagene transcription factor profiling; actives raise or lower the signal. The essentials:
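Read-out: reporter mRNA induction quantified by RT-PCR and capillary electrophoresis after 24 h chemical exposure of transfected HepG2 cells. Endogenous factor activity on the BMP response element; gain or loss fitted against DMSO baseline.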

The target of assay [8] is Retinoic acid receptor alpha (Homo sapiens) (UniProt P10276). As to the kind of experiment: ATG_DR5_RAR_CIS: Attagene CIS-FACTORIAL HepG2 Assay for human Retinoic Acid Receptor Alpha (RARE), DR5 submotif (AID 2282934).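 For AC50: reporter responds to endogenous RAR alpha beta and gamma in HepG2 not RARA alone.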 Particulars: HepG2 Attagene cis-factorial RARE DR5 reporter, mRNA; actives raise or lower the signal. The method, boiled down: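 HepG2 cells transiently transfected with multiplexed reporter units under cis (DR5 RARE) promoters, so endogenous transcription factor activity is measured. After 24 h compound exposure, reporter mRNA is quantified by RT-PCR with fluorescent labelling and capillary electrophoresis; bidirectional fitting versus DMSO.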
Sequence of Retinoic acid receptor alpha (Homo sapiens) (P10276 whole entry, looked up): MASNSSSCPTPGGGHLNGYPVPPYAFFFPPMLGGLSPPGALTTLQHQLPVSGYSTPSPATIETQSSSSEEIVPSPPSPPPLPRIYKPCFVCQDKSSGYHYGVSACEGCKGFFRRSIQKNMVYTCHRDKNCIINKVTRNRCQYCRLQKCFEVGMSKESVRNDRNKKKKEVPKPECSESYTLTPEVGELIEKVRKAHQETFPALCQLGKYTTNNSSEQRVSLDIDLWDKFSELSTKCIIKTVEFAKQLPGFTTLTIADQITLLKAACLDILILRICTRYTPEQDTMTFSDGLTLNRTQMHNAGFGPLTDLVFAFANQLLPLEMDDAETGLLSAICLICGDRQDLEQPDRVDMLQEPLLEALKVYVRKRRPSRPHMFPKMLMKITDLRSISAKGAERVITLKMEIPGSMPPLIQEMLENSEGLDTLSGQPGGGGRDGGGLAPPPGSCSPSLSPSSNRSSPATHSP

For assay [9], the target named is Transcription factor E2F1 (Homo sapiens) (UniProt Q01094). The experiment in a line: ATG_E2F_CIS: Attagene CIS-FACTORIAL HepG2 Assay for human E2F Transcription Factor 1 (AID 2282935). The settings on record: HepG2 Attagene cis-reporter, E2F reporter RNA transcripts; actives raise or lower the signal. The essentials:
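Multiplexed cis-reporter assay: HepG2, transient transfection, 24 h dosing, mRNA quantitation by labeled RT-PCR and CE.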

Assay [10] is described as follows: ATG_E_Box_CIS: Attagene CIS-FACTORIAL HepG2 Assay for human Enhancer Box (E-box) (AID 2282936). The settings on record: HepG2 E-box cis-reporter transcription, actives raise or lower the signal. The method, boiled down: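 Multiplexed CIS reporter system in transiently transfected HepG2 cells measures native transcription factor activity. Reporter RNA after 24 h exposure is profiled by RT-PCR-capillary electrophoresis.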

Each structure is given as a SMILES string. “And” between values parts separate entries of the source, which are not always exact repeats. Equal values may be shown once. Some compounds were tested as several samples or in several runs, with calls that do not always agree. The source made the active and inactive calls. Rule for the calls: active = hit-call score of the fitted dose curve at least 0.9, where 1 is the maximum; inactive = score below 0.9.

Sequence of CCAAT/enhancer-binding protein beta (Homo sapiens) (P17676 whole entry, looked up): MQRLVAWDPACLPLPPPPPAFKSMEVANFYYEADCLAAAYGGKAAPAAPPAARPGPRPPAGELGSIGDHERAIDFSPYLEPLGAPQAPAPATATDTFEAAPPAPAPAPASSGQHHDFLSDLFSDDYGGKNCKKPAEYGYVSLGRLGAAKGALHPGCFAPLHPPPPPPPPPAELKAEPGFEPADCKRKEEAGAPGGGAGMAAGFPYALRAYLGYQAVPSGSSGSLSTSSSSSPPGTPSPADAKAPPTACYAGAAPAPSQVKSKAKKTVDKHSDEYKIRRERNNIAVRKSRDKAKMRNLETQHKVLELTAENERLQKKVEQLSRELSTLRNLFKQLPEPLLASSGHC
Sequence of Aryl hydrocarbon receptor (Homo sapiens) (P35869 whole entry, looked up): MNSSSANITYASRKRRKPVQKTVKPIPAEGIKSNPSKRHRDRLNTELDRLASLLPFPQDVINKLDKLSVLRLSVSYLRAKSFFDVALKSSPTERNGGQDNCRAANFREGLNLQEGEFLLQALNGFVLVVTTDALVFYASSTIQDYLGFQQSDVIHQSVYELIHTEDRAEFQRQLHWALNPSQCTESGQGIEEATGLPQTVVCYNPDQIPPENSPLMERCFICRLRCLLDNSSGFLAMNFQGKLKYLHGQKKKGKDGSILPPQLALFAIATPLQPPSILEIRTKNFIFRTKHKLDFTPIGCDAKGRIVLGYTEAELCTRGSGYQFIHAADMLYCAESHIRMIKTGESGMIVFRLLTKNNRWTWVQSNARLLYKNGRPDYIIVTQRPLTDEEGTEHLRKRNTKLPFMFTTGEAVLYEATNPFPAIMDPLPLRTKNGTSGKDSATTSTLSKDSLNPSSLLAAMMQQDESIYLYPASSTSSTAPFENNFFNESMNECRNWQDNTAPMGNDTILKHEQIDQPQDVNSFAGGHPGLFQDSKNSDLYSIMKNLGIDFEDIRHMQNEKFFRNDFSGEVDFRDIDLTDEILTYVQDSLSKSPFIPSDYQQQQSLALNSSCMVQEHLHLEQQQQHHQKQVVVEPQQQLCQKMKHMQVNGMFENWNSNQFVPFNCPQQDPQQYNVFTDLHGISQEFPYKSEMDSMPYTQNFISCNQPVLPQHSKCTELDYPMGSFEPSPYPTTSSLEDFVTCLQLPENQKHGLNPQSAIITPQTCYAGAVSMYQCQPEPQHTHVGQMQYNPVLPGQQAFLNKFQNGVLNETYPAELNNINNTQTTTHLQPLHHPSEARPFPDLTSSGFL
Sequence of Transcription factor E2F1 (Homo sapiens) (Q01094 whole entry, looked up): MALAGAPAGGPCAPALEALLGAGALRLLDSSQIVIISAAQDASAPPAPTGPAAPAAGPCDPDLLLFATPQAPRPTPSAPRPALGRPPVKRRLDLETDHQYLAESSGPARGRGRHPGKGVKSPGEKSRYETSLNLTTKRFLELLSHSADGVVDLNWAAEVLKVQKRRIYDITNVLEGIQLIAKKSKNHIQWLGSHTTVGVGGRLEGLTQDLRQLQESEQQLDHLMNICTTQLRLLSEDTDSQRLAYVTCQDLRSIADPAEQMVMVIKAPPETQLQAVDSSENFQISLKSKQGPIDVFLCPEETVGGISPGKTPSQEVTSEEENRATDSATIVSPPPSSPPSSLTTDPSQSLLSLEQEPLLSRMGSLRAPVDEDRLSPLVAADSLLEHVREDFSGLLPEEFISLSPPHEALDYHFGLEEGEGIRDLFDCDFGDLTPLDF

Regarding `O=C(F)C(F)(F)C(F)(F)C(F)(F)C(F)F`, the result in [1], in [2], in [3], in assay [4], in assay [5] and in assay [6] was inactive. The compound was classed as inactive in [7], in assay [8], in assay [9] and in assay [10].
With `COCC1CCC(CO)CC1` (stereo not drawn), the outcome in [1], in [2], in assay [3], in assay [4], in assay [5] and in [6] was inactive. The call in assay [7] and in [9] was inactive.
On to `C=CCOCC(CO)(CO)CO`, for which the result in assay [1], in [2], in assay [3], in assay [4], in assay [5] and in assay [6] was inactive. The call in assay [7], in assay [8], in assay [9] and in assay [10] was inactive.
In general, AC50 refers to the midpoint of the concentration-response curve, whichever way the signal moves. For `CCCCCCCCCCCC(=O)NCCCN(C)C`, the result in assay [1], in assay [2], in assay [3], in assay [4], in assay [5] and in [6] was inactive. Further, the result in [8] and in assay [10] was inactive. In addition, the AC50 in [7] is 17.6 µM (active).
With `C[N+](C)(CCCNS(=O)(=O)CCC(F)(F)C(F)(F)C(F)(F)C(F)(F)C(F)(F)C(F)(F)F)CC(=O)[O-]`, the result in assay [1], in [2], in assay [3], in assay [6], in [7] and in assay [8] was inactive. In addition, the result in assay [9] and in [10] was inactive. Moreover, the AC50 in assay [4] is 0.0224 µM (active); in assay [5], 0.00657 µM (active).
`NNc1nc(-c2ccc([N+](=O)[O-])cc2)cs1`: the outcome in assay [1], in assay [2], in assay [3], in assay [4], in [6] and in assay [8] was inactive. The compound was called inactive in assay [9] and in [10]. Moreover, the AC50 in assay [5] is 10.6 µM (active); in assay [7] it was 18.3 µM (active).
With `CC1CCC(CO)CC1` (stereo not drawn), the outcome in assay [1], in [2], in assay [3], in [4], in assay [5] and in [6] was inactive. Also, the compound was called inactive in assay [7], in assay [8], in [9] and in assay [10].
In the case of `Clc1ccc(Nc2nnc(Cc3ccncc3)c3ccccc23)cc1`, the result in assay [1], in [2], in assay [3], in [4], in assay [6] and in assay [7] was inactive. For the same compound, the compound was classed as inactive in assay [8], in assay [9] and in [10]. Further, the AC50 in assay [5] was 42 µM (active).
For `CCOC(=O)c1nc(C(Cl)(Cl)Cl)n(-c2ccc(Cl)cc2Cl)n1`, the result in assay [1], in [4], in [7], in assay [8] and in assay [10] was inactive. In addition, the AC50 in assay [2] is 29.6 µM (active); in [3] it was 48.5 µM (active); in assay [5], 57.8 µM (active); in assay [6] it was 25.3 µM (active); in [9], 181 µM (active).
On to `COC(=O)CC(C(C)=O)C(=O)OC` (stereo not drawn), for which the result in [1], in assay [2], in assay [3], in [4], in assay [5] and in assay [6] was inactive. In addition, the call in assay [7], in assay [8], in assay [9] and in [10] was inactive.
As to `CC(C)(C)c1ccc(CCC=O)cc1`, the outcome in [1], in [2], in assay [3], in [4], in assay [5] and in assay [6] was inactive. For the same compound, the outcome in assay [7], in assay [9] and in [10] was inactive.
As for `CCCCCCCCCCCC`, the result in assay [1], in [2], in [3], in assay [4], in assay [5] and in assay [6] was inactive. The outcome in assay [7], in assay [8], in assay [9] and in [10] was inactive.
Regarding `OCC(F)(F)C(F)(F)C(F)(F)C(F)(F)C(F)(F)C(F)(F)C(F)(F)C(F)(F)C(F)(F)C(F)(F)C(F)(F)F`, the outcome in [1], in assay [2], in [3], in assay [4], in assay [5] and in assay [6] was inactive. The result in assay [7], in assay [8], in assay [9] and in [10] was inactive.
`CC1COCc2cc3c(cc21)C(C)(C)C(C)C3(C)C` (stereo not drawn): the result in [1], in assay [2] and in assay [7] was inactive. In addition, the AC50 in assay [3] is 158 µM (active); in assay [4] it was 91.3 µM (active); in [5], 79.4 µM (active); in assay [6], 173 µM (active); in [8], 100 µM (active); in [10] it was 179 µM (active).
Take `O=CC(F)(F)C(F)(F)C(F)(F)C(F)F`: the outcome in [1], in assay [2], in assay [3], in [4], in [5] and in assay [6] was inactive. Further, the outcome in assay [7], in [8], in assay [9] and in assay [10] was inactive.
As to `CCO[Si](C)(C)OCC`, the outcome in assay [1], in assay [2], in assay [3], in assay [4], in [5] and in assay [6] was inactive. In addition, the compound was classed as inactive in [7], in assay [8], in assay [9] and in [10].
Take `CCC(=O)C=Cc1ccc(OC)cc1`: the result in assay [1], in assay [2], in [4], in assay [5], in [6] and in [7] was inactive. Also, the call in assay [8], in [9] and in assay [10] was inactive. The AC50 in [3] is 68.2 µM (active).
With `O=S(=O)(O)c1ccc2cc(O)ccc2c1`, the result in assay [1], in assay [2], in assay [3], in [4], in assay [5] and in assay [6] was inactive. In addition, the compound was called inactive in assay [7], in assay [8] and in assay [10].
On to `Brc1ccc(Oc2ccc(Br)cc2Br)cc1`, for which the result in assay [1], in [2], in [3], in [4], in assay [5] and in assay [6] was inactive. In addition, the outcome in assay [7], in assay [8] and in [10] was inactive.
For the compound `O=C1OC(=O)c2cc(-c3ccc4c(c3)C(=O)OC4=O)ccc21`, the outcome in assay [1], in assay [2], in [3], in assay [4], in assay [5] and in assay [6] was inactive. In addition, the compound was called inactive in [7], in assay [8], in [9] and in assay [10].
Turning to `O=P(O)(O)CCC(F)(F)C(F)(F)C(F)(F)C(F)(F)C(F)(F)C(F)(F)C(F)(F)C(F)(F)F`, the result in assay [1], in assay [2], in assay [3], in [4], in assay [5] and in assay [6] was inactive. Besides, the compound was classed as inactive in assay [7], in assay [8] and in [10].
Regarding `O=C(O)C(F)(F)OC(F)(F)C(F)(F)OC(F)(F)C(F)(F)OC(F)(F)C(F)(F)C(F)(F)C(F)(F)F`, the result in assay [1], in assay [2], in [4], in assay [5], in assay [7] and in [8] was inactive. In addition, the result in assay [9] and in [10] was inactive. Also, the AC50 was 16.6 µM (active) and 21.7 µM (active) in assay [3]; 93.6 µM (active) and 28.1 µM (active) in assay [6]; 89.1 µM (active) in [10].
Take `Oc1cccc2c(O)cccc12`: the outcome in [1], in assay [3], in assay [5], in assay [6], in [7] and in assay [8] was inactive. For the same compound, the call in [9] was inactive. Also, the results for the AC50 in assay [2], in assay [4] and in assay [10] were 64.5 µM (active), 0.578 µM (active) and 27.3 µM (active), respectively.
